In PubChem BioAssay (NCI):
About 83,000 compounds went through this panel and 20% of them were active in at least one assay; those are over-represented in the sample as a whole.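 Growth was measured after 48 h exposure to one concentration of compound in 96-well plates. Values under 10 count as active.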 A number with no mark means an inactive call. The source made the active and inactive calls.

test system: NCI-H460 lung; assay: NCI-60 one-dose screen, 48 h (100 = growth as untreated, 0 = no growth, -100 = all killed); details: 10 µM unless noted

Row | Structure (SMILES) | growth
1 | O=C1CC(c2ccc(O)c(O)c2)Oc2cc(O)c([C@@H]3O[C@H](CO)[C@@H](O)[C@H](O)[C@H]3O)c(O)c21 (stereo partly drawn) | 99.1%
2 | O=C(NCc1ccccc1)c1ccc2c(c1)NC(=O)[C@@H]1CCCN21 | 94.7%
3 | CCc1ccc(OCc2ccccc2C(=O)Nc2ccc3nc(C)cc(N)c3c2)cc1 | -67.6% (active)
4 | CSc1cccc(NC(=O)Nc2nc3c(C)cccc3s2)c1 | 97.6%
5 | COC(=O)[C@]1(C)CCC[C@]2(C)[C@H]3C[C@H]4C(C(C)C)=C[C@]3(CC[C@H]21)[C@@H]1C(=O)N(CCC#N)C(=O)[C@@H]14 | 101%
6 | CC1=C(CCCOC(=O)NCCCl)C2=C(C)C3(CC3)[C@@](C)(O)C(=O)C2=C1 | 3.59% (active)
7 | COc1ccc2[nH]c(-c3ccccc3)c(C=C(C#N)C#N)c2c1 | 15.3%
8 | Cc1nn(-c2ccc(-c3ccc(OC(F)(F)F)cc3)cc2)c2nc(-c3ccccc3)nc(N)c12 | 83.2%
9 | O=S(=O)(O)c1ccc(N=NSc2ccc3ccccc3c2)cc1 | 98.1%
10 | O=c1c2ccccc2n(CC(O)CN2CCCC2)c2c(Br)cccc12 (stereo not drawn) | 106%
11 | CS(=O)(=O)O[C@@H]1C(=O)N(c2cc3c4ccccc4ccc3c3ccccc23)[C@H]1c1ccc(F)cn1 | 16.4%
12 | CC(C)(C)c1nn(-c2ccccc2)c2c1COCN2Cc1ccc(Cl)cc1 | 81.1%
13 | Cc1cc(NC(=O)CNc2nc(Oc3ccc(F)cc3)nc(-c3ccc(F)cc3)n2)ccc1Cl | 99.3%
14 | CC(=O)c1cc2c(N)c(C(=O)Nc3ccccn3)sc2nc1C | 45.6%
15 | CCOC(=O)c1sc(/N=C2\NC(=O)/C(=C/c3ccc(N4CCN(C)CC4)cc3)S2)nc1C | 109%
16 | O=C(/C(=C/c1ccc([N+](=O)[O-])cc1)SCc1ccc(F)cc1)c1ccc(Cl)cc1 | 82.4%
17 | Cc1cnc(-c2ccc(-c3ccc(NC(=O)Nc4c(F)cc(F)cc4F)cc3F)c3c2C(=O)NC3)[nH]1 | -29.5% (active)
18 | COc1ccc(Nc2cc(NC(=O)CNc3cc(OC)c(Cl)c(OC)c3Cl)ncn2)cc1 | 89.3%
19 | Nc1n[nH]c2cccc(C#Cc3cccc(NC(=O)c4cc(N5CCOCC5)cc(C(F)(F)F)c4)c3)c12 | 47.3%

Row | Structure (SMILES) | growth
20 | CC(C)(C)CC(C)(C)Cc1ccc(OCCOCC[N+](C)(C)Cc2ccccc2)cc1 | 13.7%
21 | CCOCc1cc(C(C)(C)C)ccc1O | 103%
22 | C=C1C(=O)O[C@H]2[C@H]1CC/C(COC(=O)Nc1nc3ccccc3[nH]1)=C\CC[C@@]1(C)O[C@@H]21 | 91.4%
23 | C=C(C)[C@@H]1CC[C@]2(C(=O)n3ccnc3)CC[C@]3(C)[C@H](CC[C@@H]4[C@@]5(C)CCCNC(C)(C)[C@@H]5CC[C@]43C)[C@@H]12 | -71.8% (active)
24 | C=C(C)[C@@H]1CC[C@]2(C(=O)O)CC[C@]3(C)[C@H](CC[C@@H]4[C@@]5(C)C[C@@H](CC#Cc6ccccc6C)C(=O)C(C)(C)[C@@H]5CC[C@]43C)[C@@H]12 | 16%
25 | Clc1ccc2c(NCCCNC3CCCCC3)ccnc2c1 | 104%
26 | CN(C)C(CNc1oc(-c2cccc3ccccc23)nc1C#N)c1ccco1 (stereo not drawn) | 101%
27 | c1cc(CNC23CC4CC(CC(C4)C2)C3)cc(C[N+](Cc2cccc(CNC34CC5CC(CC(C5)C3)C4)c2)(Cc2cccc(CNC34CC5CC(CC(C5)C3)C4)c2)Cc2cccc(CNC34CC5CC(CC(C5)C3)C4)c2)c1 (stereo not drawn) | 3.83% [42 µM] (active)
28 | O=C1CCc2ccccc2N1 | 110%
29 | Cc1cnc(SCc2ccc(Cl)cc2Cl)nc1Nc1ccc(Cl)c(Cl)c1 | 92.2%
30 | COc1cc(C2=NN(C(C)=O)C(c3cccc(Nc4ccnc5cc(C(F)(F)F)ccc45)c3)C2)cc(OC)c1OC (stereo not drawn) | 57.6%
31 | CCOC(=O)c1c(-c2ccc(O)cc2)c(C#N)c2c(C#N)c(N)nn2c1N | 74.3%
32 | CN(C)CCCn1c2c(c3cc(-c4ccco4)ccc3c1=O)C(=O)c1ccccc1-2 | 46.3%
33 | Nc1cc(N)c(S(=O)(=O)O)cc1N=Nc1cc([N+](=O)[O-])ccc1O | 104%
34 | COc1cc(/C=N/Nc2nc(-c3ccc(F)cc3)c(C#N)c(N3CCOCC3)n2)ccc1O | 102%
35 | COc1cc(-c2csc(NC(=O)Nc3ccc(Cl)cc3)n2)cc(OC)c1OC | 24.9%
36 | N#CCNc1ccc(C(=O)O)cc1 | 103%
37 | CCOC(=O)c1ccc(Nc2ncnc3ccc(NC(=O)c4ccccc4)cc23)cc1 | 95.5%
38 | COC(=O)/C=C/c1cc(OC(C)=O)c2c(c1)C(C(=O)OC)C(c1ccc(OC(C)=O)c(OC(C)=O)c1)O2 (stereo not drawn) | 13.8%
